Measurements: PubChem BioAssay AID880 (National Center for Advancing Translational Sciences (NCATS), 2007)
Several values for one entry are separate records, joined by “and”; a condition that tells them apart may be missing. Equal entries are not always repeated. Out of some 230,000 compounds screened, about 1,000 (0.43%) were called active. Calls follow the shape of the dose curve; as a rule, active = well fitted inhibition curve with a large enough effect (not every such curve was filed as active); inactive = no such curve, though single readings can be large or run the other way. The full list was thinned out, with actives kept by preference.

Biological target: Guanine nucleotide-binding protein G(i) subunit alpha-1 (Homo sapiens) (UniProt P63096)
Experiment: qHTS Assay for Inhibitors of RGS12 GoLoco Motif Activity (Red Fluorophore); also: nearly all actives have a fitted effect of over 30% in size
Details: Gai1:RGS12 GoLoco peptide FP, rhodamine, 10 min; series mostly up to 61.6 µM; activity, negative = inhibition: at the top concentration
% is scaled to controls: 0 for no effect and ±100 for the full control effect; potency is read from the fitted curve at half-maximal effect.

Sequence of Guanine nucleotide-binding protein G(i) subunit alpha-1 (Homo sapiens) (P63096 whole entry, looked up): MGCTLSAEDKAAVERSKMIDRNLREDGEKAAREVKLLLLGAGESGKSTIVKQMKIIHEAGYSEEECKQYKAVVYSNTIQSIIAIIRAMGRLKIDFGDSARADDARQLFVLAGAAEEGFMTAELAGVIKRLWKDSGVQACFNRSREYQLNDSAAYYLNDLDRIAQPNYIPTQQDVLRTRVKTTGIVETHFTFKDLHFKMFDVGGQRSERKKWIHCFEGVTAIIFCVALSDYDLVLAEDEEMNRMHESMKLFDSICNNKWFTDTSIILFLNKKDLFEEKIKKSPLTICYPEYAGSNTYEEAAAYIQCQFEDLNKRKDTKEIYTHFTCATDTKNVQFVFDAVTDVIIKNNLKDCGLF

activity, negative = inhibition, inactive:
CCN1/C(=C\c2ccc3ccccc3[n+]2CC)Sc2cc(C)ccc21 70.9%
CCc1nnc(NC(=O)c2c(O)c3c([nH]c2=O)CCCC3)s1 -2.64%
CC(Sc1nc2c([nH]c3ccccc32)c(=O)n1C)c1ccccc1 (stereo not given) -2.16%
COc1ccc(-c2nc(CS(=O)CC(=O)NCc3cccnc3)c(C)o2)cc1OC (stereo not given) 7.34%
CN(C)CCCCCN(C)Cc1cc2ccccc2o1 1.21%
O=C(c1ccccc1)c1ccc(OCC(O)CN2CCCC2)cc1 (stereo not given) 0.574%
Cc1ccccc1CN1C[C@@H]2C[C@@H](c3ccc4nsnc4c3)N3CCC[C@@]23C1=O 6.4%
CC(C)=CCN1CCC2(CCc3ccccc32)CC1 7.2%
O=C(c1ccncc1)N1CCN(c2ccc3ccccc3n2)CC1 -3.32%
CN(C)/C(CN1CCCCC1)=C1\N=C(c2ccccc2)OC1=O -2.52%
CC(N)(C(=O)O)c1ccc(-c2nn[nH]n2)cc1 (stereo not given) 3.74%
CN(C)c1nc(=Nc2cccc(Cl)c2)ss1 -0.735%
CC1(C)C=CC(=O)[C@]2(C)C1CC(=O)[C@]1(C)C2CC[C@@]2(C)C(c3ccoc3)OC(=O)C3OC321 (stereo not given in full) -47.9%
CC(C)(C)C1CCC(=NNC(=O)c2cc(-c3ccccc3)n[nH]2)CC1 (stereo not given) 10.8%
Cn1c(=O)n(Cc2ccco2)c(=N)c2c3c(sc21)CCCC3 4.71%
COc1ccc(-c2nc(CS(=O)CC(=O)N3CCc4ccccc4C3)c(C)o2)cc1 (stereo not given) 8.47%
Cc1nc(-c2ccccc2)sc1C(=O)/C=C/N(C)C 8.99%
COc1ccc(S(=O)(=O)N2CN(CCc3ccc(OC)c(OC)c3)c3nc4ccccc4nc32)cc1 6.37%
S=C(Nc1cccc(Br)c1)N1CCn2cccc2C1c1cccnc1 (stereo not given) 5.93%
O=[N+]([O-])c1ccc(N2CCN(CC(O)COc3ccccc3)CC2)cc1 (stereo not given) -3.92%
CC/C=C\C/C=C\C/C=C\C/C=C\C/C=C\C/C=C\CCC(=O)NC(C)C(=O)O (stereo not given) 5.36%
Nc1nc2c(ncn2[C@@H]2O[C@H](COP(=O)(O)OP(=O)(O)OP(=O)(O)O)[C@@H](O)C2O)c(=O)[nH]1 (stereo not given in full) 2.15%
O=C1OC(c2ccc(Cl)cc2)=N/C1=C\c1cccnc1 12%
O=C(/C=C/NCc1ccc(F)cc1)c1ccccc1 -3.93%
NC(=O)c1nsc(C(=O)N(CC(=O)NCc2ccc(F)cc2)Cc2ccco2)c1N -6.49%
COC(=O)c1nn(-c2cccc(Cl)c2)ccc1=O 5.66%
COCCNC(=O)/C(C#N)=C/c1nc(N(C)C)n(-c2ccc(F)cc2)c1Cl -2.69%
Cc1ccc(C(=O)N/C(=C/c2ccco2)C(=O)NCCc2c[nH]c3ccccc23)cc1C 12.3%
C/C(=N\NC(=S)NC1CCCCC1)c1ccc(C)o1 -0.165%
CCOC(=O)N1CCC(N(CCOC)C(=O)Nc2ccc(C)c(C)c2)CC1 -6.31%
O=P(O)(CN1CCCCCC1)C1Cc2ccccc2C1 -3.29%
CC(Oc1ccc(-c2ccccc2)c(F)c1)c1ccn(S(=O)(=O)c2cccc3ccccc23)n1 (stereo not given) -2.65%
COc1ccc(C)cc1-n1nnnc1SCc1nc2ccccc2c(=O)[nH]1 25%
Cc1ccccc1C1=N/C(=C/c2cccnc2)C(=O)O1 3.85%
COc1ccc(CC(N)C(=O)NC2C(O)[C@H](n3cnc4c(N(C)C)ncnc43)O[C@@H]2CO)cc1 (stereo not given in full) 3.32%
Cc1csc(-c2coc3cc(O[C@@H]4O[C@H](CO)[C@@H](O)[C@@H](O)[C@H]4O)ccc3c2=O)n1 2.68%
CCOc1ccc(C(O)Cn2c(=N)n(CCN3CCCCC3)c3ccccc32)cc1 (stereo not given) 9.41%
Cc1ccc(CN2CCN(/N=C/c3cccnc3)CC2)c(C)c1 28.4%
Cc1ccc(-c2csc(NC(=O)Cn3[nH]c(=O)c4ccccc4c3=O)n2)cc1 23.6%
CCOC(=O)c1c(N)sc(C(C)=O)c1C 5.69%
CCN1/C(=C/C(=S)Nc2ccccc2)Sc2ccccc21 31.8%
COc1cc(C(=O)NCc2ccc3c(c2)cc(C)n3C)cc(OC)c1OC -5.23%
C=C1O[C@@](CO)(n2cnc3c(N)ncnc32)[C@H](O)[C@@H]1O 1.48%
O=C(CSc1nc2ccccc2s1)Nc1ccc(C(=O)O)cc1 16.3%
N#C/C(=C\c1ccc(-c2cccc([N+](=O)[O-])c2)o1)C(=O)NCCN1CCOCC1 3.44%
N#Cc1ccccc1CN1C(=O)S/C(=C/c2cccn2-c2cccc(C(=O)O)c2)C1=O 66.7%
COC1(C2=NCCN2)COc2ccccc2O1 (stereo not given) 7.05%
COC(=O)c1sc(=S)n(-c2ccccc2)c1N -8.96%
CC/C=C\C/C=C\C/C=C\C/C=C\C/C=C\C/C=C\CCC(=O)NCCc1ccc(O)c(O)c1 3.48%
CC(=O)[C@H](C(c1ccccc1)N1CCOCC1)N1CCOCC1 (stereo not given in full) -7.72% [at 14.2 µM]
O=C(c1ccc(F)cc1)N1CCCC(c2nc(-c3cccs3)no2)C1 (stereo not given) -1.92%
C[C@]12CC[C@@H]3c4ccc(O)cc4C[C@@H](CCCCCCCCCS(=O)CCCC(F)(F)C(F)(F)F)C3[C@@H]1CC[C@@H]2O (stereo not given in full) -1.93%
O=C(NCc1ccccn1)c1c(O)c2c([nH]c1=O)CCCC2 -0.895%
O=c1ccn([C@@H]2O[C@H](COP(=O)(O)OP(=O)(O)OP(=O)(O)O)[C@@H](O)[C@H]2O)c(=O)[nH]1 1.87%

Potency, inactive:
O=C(NCc1cc(C(F)(F)F)cc(C(F)(F)F)c1)C1CC(c2cccc(F)c2)=NO1 (stereo not given)

Potency, active:
CC[N+](C)(CC)CCC[n+]1c(-c2ccccc2)c2cc(N)ccc2c2ccc(N)cc21 4.47 µM and 12.6 µM
C[N+]1(CCNC(=O)/C=N/O)CCCCC1 12.6 µM
Cc1ccnc(-n2sc3ccccc3c2=O)n1 14.1 µM
CC1(C)CC(N2CCN(C(c3ccccc3)c3ccccc3)CC2)=CC(=[N+]2CCCCC2)C1 17.8 µM
O=C1C=CC(=O)N1c1ccc(N2CCCCC2)cc1 5.01 µM
Nc1ccc2c3c(cccc13)C(=O)NC2=O 3.16 µM and 20 µM
COC(=O)/C=C\C(=O)Nc1cccc([N+](=O)[O-])c1 0.891 µM
CC(C)CCOc1ccc(C(=O)C[N+]2(C)CCOCC2)cc1 3.55 µM
Cc1cc2nc3c(=O)[nH]c(=O)nc-3n(C[C@H](O)[C@H](O)[C@H](O)CO)c2cc1C 17.8 µM
CCCCCCCC[n+]1cccc(C(=O)N2c3c(nc(N)[nH]c3=O)NC(C)C2C)c1 (stereo not given) 11.2 µM
